Reference: PubChem BioAssay AID1825 (The Scripps Research Institute Molecular Screening Center, 2009)
In all, about 290,000 compounds went through this assay and about 2,300 (0.79%) were called active. Cut-off read from the data, not from the text of the source: active = inhibition above about 22%; inactive = the rest. Only a selection was taken, and actives are over-represented in it overall.

Assay: cytotoxicity in IEC-6 intestinal epithelial cells, primary screen, cytotoxicity control for KLF5 inhibitor project, cell-based, luminescence (AID 1825);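 note: 0% = plate median of test compound wells and 100% = cytotoxic reference compound wells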
Conditions: IEC-6 cytotoxicity, luminescence viability; at 5 µM; active compounds read high

SMILES	inhibition
Cc1ccc(C(=O)/C=C/c2c(C)nn(-c3ccccc3)c2Cl)cc1	7.3% (inactive)
CCSc1nnc(NC(=O)c2ccc(C)cc2)s1	2.1% (inactive)
COc1ccccc1-c1nnc(SCC(=O)Nc2ccccc2)o1	-0.6% (inactive)
CCc1c(C)nc2c(-c3ccccc3)c(C)nn2c1Nc1ccc(NC(C)=O)cc1	-10.5% (inactive)
CC(=O)NCCc1ccc(S(=O)(=O)Nc2ccc(C)c(S(=O)(=O)N3CCOCC3)c2)cc1	2.5% (inactive)
CCOc1ccc(NC(=O)c2nc(SCC)ncc2Cl)cc1	12.7% (inactive)
COc1ccc(C23NCCN2C(=O)c2ccccc23)cc1 (stereo not given)	1.3% (inactive)
CC(=O)NCC(=O)NC1CCCc2c1cnn2-c1ccccc1F (stereo not given)	-1.9% (inactive)
O=c1[nH]cnc(O)c1C(c1ccc(F)cc1)c1c(O)nc[nH]c1=O	-4.2% (inactive)
CCOc1cc(/C=C/c2nc3ccccc3c(=O)[nH]2)cc(Br)c1OC	48.7% (active)
Cc1cc(Cl)ccc1C(=O)C1CCCN(C(=O)c2nonc2C)C1 (stereo not given)	-1.1% (inactive)
Cc1ccc(SCCC(=O)OCC(=O)Nc2ncc(Cl)cc2Cl)cc1	-3.3% (inactive)
O=C(CSc1nnc2ccc(-c3ccncc3)nn12)N1CCCCC1	-4.1% (inactive)
COc1ccc(/C=N/Nc2nc3ccccc3c(=O)[nH]2)cc1	1.1% (inactive)
O=C(O)CN1CCN(C(c2ccccc2)c2ccccc2)CC1	-7.1% (inactive)
COc1ccc(NC(=O)/C(Cl)=C(/Cl)S(=O)Cc2ccc(C)cc2)cn1 (stereo not given)	99.6% (active)
CN(Cc1ccccc1)S(=O)(=O)c1nnc(NC(=O)c2ccccc2F)s1	4.7% (inactive)
CN1C(=O)[C@H]2[C@@H](C3CC3)N3C(=O)CN(Cc4ccccc4)C(=O)[C@@]3(C)[C@H]2C1=O	-1.7% (inactive)
COc1ccc(C(=O)NC2CCCc3c2cnn3-c2cccc(C)c2C)c(OC)n1 (stereo not given)	8.5% (inactive)
O=C1C(=O)N(CCCN2CCOCC2)C(c2ccc([N+](=O)[O-])cc2)/C1=C(\O)c1ccc2c(c1)OCCO2 (stereo not given)	-1.8% (inactive)
CCOC(=O)N1CCN(CCC(=O)Nc2ccccc2)CC1	-5.3% (inactive)
CC(C)OC(=O)CN1C(=O)c2ccccc2C1=O	1.2% (inactive)
COc1ccc(-c2cc(C(F)(F)F)nc(SCC(=O)Nc3ccc4c(c3)OCO4)n2)cc1OC	3% (inactive)
O=C(Nc1cccc2cccnc12)c1cccc(Cl)c1	7.6% (inactive)

SMILES	inhibition
N#C/C=C/N1CCN(Cc2ccc3c(c2)OCO3)CC1	-5.9% (inactive)
NS(=O)(=O)c1ccccc1NC(=O)c1c(O)c2ccccc2[nH]c1=O	-0.5% (inactive)
Cc1ccc(S(=O)(=O)CC(=O)Nc2nnc(C)s2)cc1	-1.2% (inactive)
COc1cc(/C=C(\C#N)c2nc3ccccc3[nH]2)ccc1O	2% (inactive)
O=C(O)c1cc([N+](=O)[O-])c(Nc2cccc3ccccc23)c([N+](=O)[O-])c1	4.7% (inactive)
O=S(=O)(NCCc1ccc(Cl)cc1)c1cccs1	6.4% (inactive)
C/C(=N\N(C)C)c1ccc(OCCOc2ccc([N+](=O)[O-])cc2)cc1	2.8% (inactive)
Cc1cccc(CS(=O)(=O)c2ncc(Cl)c(C(=O)Nc3ccc(F)cc3)n2)c1	77.4% (active)
Cc1cc(C)nc(SCC(=O)c2ccc(Cl)cc2)n1	-2.2% (inactive)
O=C(COC(=O)c1cc(S(=O)(=O)N2CCCCC2)ccc1Cl)NCc1ccco1	6.2% (inactive)
O=C(Nc1nnc(C2CC2)s1)c1ccccn1	27.4% (active)
C=CCC1(CC=C)CCCN1C(=O)c1cc(COc2ccc(-n3cncn3)cc2)on1	22.6% (active)
COCCn1c(SCC(=O)Nc2nc(C)cs2)nnc1C(C)C	1.6% (inactive)
COCCNc1cc(-c2ccccc2)nc2cc(-c3cccc(F)c3)nn12	2.5% (inactive)
Cc1ccc(Nc2nc(N3CCOCC3)nc(N3CCOCC3)n2)cc1Cl	68.1% (active)
CCOc1cccc(-n2nnnc2-c2ccc(OC)cc2)c1	58.4% (active)
CCOC(=O)[C@@H]1[C@H]2COc3ccc(Br)cc3[C@H]2N2C(=O)N(c3ccc(Cl)cc3)C(=O)[C@@]12C	-0.1% (inactive)
O=C(OCc1ccc(-c2ccccc2)cc1)c1cccc(O)c1	-3.8% (inactive)
CCCCCCCCn1c2c(c(=N)c3c1CCC3)CCCC2	47.1% (active)
CCCc1cc(=O)oc2c(C)c(OCC(=O)NCc3ccccn3)ccc12	-5.9% (inactive)
COC(=O)c1c(NC(C)=O)sc(C(=O)Nc2ccccc2OC)c1C	-1.2% (inactive)
Cn1cccc1/C=N/NC(=O)CNc1cccc2ccccc12	47.6% (active)
NC(=O)Cn1cc(/C=N\NS(=O)(=O)c2ccccc2)c2ccccc21	1.4% (inactive)
Cc1nn2c(NCCN(C)C)c3c(nc2c1-c1ccccc1)CCC3	25% (active)

SMILES	inhibition
CCN(CC(=O)NCCCN1CCOCC1)S(=O)(=O)c1cc(Cl)ccc1Cl	0.6% (inactive)
CN(NC(=O)c1ccccc1F)c1nc(C(F)(F)F)nc2ccccc12	83.3% (active)
O=C(NNc1ccccn1)c1ccc(Cl)nc1	-4.7% (inactive)
COc1cccc(/C=N/Nc2ccc(Cl)nn2)c1	-3.1% (inactive)
Cc1ccc(N2CC(C(=O)NCCS(=O)(=O)N3CCN(c4ccccc4)CC3)CC2=O)cc1 (stereo not given)	-4.2% (inactive)
CCOc1ccc(Cn2nnc(C(=O)NCc3ccccc3)c2N)cc1	4.7% (inactive)
NC(=O)c1oc2ccccc2c1NC(=O)Cc1ccccc1	-3.9% (inactive)
Cc1ccc(-n2c(SCC(=O)Nc3ncc(Cl)cc3Cl)nc3ccccc32)cc1	61.4% (active)
Cc1cc(C)n2nc(C(=O)NC(C)(C)C)nc2n1	3.3% (inactive)
CCc1ccc(CN(C)C(=O)C2CCC(=O)N(Cc3cccc(OC)c3)C2)nc1 (stereo not given)	5.8% (inactive)
Cc1cccc(NC(=O)c2nc(S(=O)(=O)Cc3ccccc3)ncc2Cl)c1	88.2% (active)
COc1ccccc1-c1nnc(NC(=O)c2cccc(N3C(=O)CCC3=O)c2)o1	-5.8% (inactive)
CCC(C)N1CC(=O)N2Cc3[nH]c4ccccc4c3C[C@H]2C1=O (stereo not given in full)	9.4% (inactive)
CCOC(=O)C1=C(N)N2C(=O)C(C)SC2=C(C(=O)OCC)C1c1cc(OC)c(OC)c(OC)c1 (stereo not given)	25.5% (active)
COc1cc2c(cc1OC)CN(C(=O)c1cc(=O)c3ccccc3o1)CC2	18.2% (inactive)
Cc1cccnc1NC(=O)c1cccc(S(=O)(=O)N2CCN(c3ccc(F)cc3)CC2)c1	2.3% (inactive)
S=c1[nH]c(-c2cccs2)cn1-c1ccccc1	-0.4% (inactive)
CCOC(=O)C(C(=O)OCC)C(C#N)c1ccccc1 (stereo not given)	3.7% (inactive)
COc1cccc(NC(=O)CN(C)C(=O)c2ccccc2CCc2ccccc2)c1	-3.1% (inactive)
COc1ccccc1N1CCN(C(=O)c2ccc(Cl)c(S(=O)(=O)N3CCCC3)c2)CC1	-2.9% (inactive)
COc1ccccc1-c1nc(C#N)c(N2CCC(C(N)=O)CC2)o1	0.7% (inactive)
Cc1nn(CC(=O)N2CCCCC2)c(=O)c2nn(-c3ccccc3)c(C)c12	-5.3% (inactive)
CC(C)OCCCNc1ncnc2c1[nH]c1ccc(F)cc12	31.5% (active)
CCOc1ccc(NC(=O)CCC(=O)NNC(=O)NC2CCCCC2)cc1	-7.2% (inactive)

SMILES	inhibition
COc1ccc(N2CCN(S(=O)(=O)c3ccc4c(c3)NC(=O)C(C)C(=O)N4)CC2)cc1 (stereo not given)	1% (inactive)
CCn1ccnc1CN(C)C(=O)c1cc(COc2ccc(-n3cncn3)cc2)on1	-7.1% (inactive)
Fc1ccc2[nH]c3c(N4CCN(Cc5ccc6c(c5)OCO6)CC4)ncnc3c2c1	19.7% (inactive)
CC(=O)c1ccc(Oc2cc(C)nc(-n3nc(C)cc3C)n2)cc1	85.4% (active)
Cc1ccc(-c2csc(NC3OC(=O)c4ccccc43)n2)cc1 (stereo not given)	34.7% (active)
COc1cc(OC)c(OC)cc1/C=N/Nc1ncnc2c1[nH]c1ccc(C)cc12	-4.4% (inactive)
Cc1cc(C)n2nc(CNS(=O)(=O)c3c(F)c(F)c(F)c(F)c3F)nc2n1	31.5% (active)
COc1ccc(C(=O)Nc2ccc(N3CCC(C)CC3)cc2)cc1Br	-5.3% (inactive)
O=C(NC1(C(F)(F)F)NC(=O)N(C2CCCCC2)C1=O)c1ccco1 (stereo not given)	3.5% (inactive)
O=C(COC(=O)c1ccc(F)cc1)Nc1nc2ccc([N+](=O)[O-])cc2s1	-0.2% (inactive)
Cc1ccc(-c2csc(NNC(=O)c3ccccc3)n2)cc1	-1.4% (inactive)
Cc1cccc(NC(=O)c2ccc(S(=O)(=O)N(C)CC3CCCO3)cc2)c1C (stereo not given)	-2.6% (inactive)
CCn1c(C)nc2c1C(=O)c1ccccc1C2=O	22.2% (active)
Cc1cc(-c2ccc(C)c(S(=O)(=O)NCCCN(Cc3ccccc3)C(C)C)c2)on1	6.1% (inactive)
Cc1cccc(C(=O)NCCCN(C)CCCNC(=O)c2cccc(C)c2)c1	-0.9% (inactive)
Cc1[nH]c2ccc(C(=O)N3CCN(C)CC3)cc2c1C	0.4% (inactive)
COc1ccc(CN2CCC(n3nccc3NC(=O)CCCc3ccccc3)CC2)cc1C	2.8% (inactive)
COCCN1C(=O)C(=O)/C(=C(/O)c2ccc(S(=O)(=O)N3CCOCC3)cc2)C1c1ccc(OC)c(OC)c1 (stereo not given)	5.3% (inactive)
COC(=O)c1sccc1NS(=O)(=O)c1ccc(F)cc1F	1% (inactive)
CCc1ccc(OCC2c3cc(OC)c(OC)cc3CCN2C(C)=O)cc1 (stereo not given)	9% (inactive)
CC(=O)Nc1c2c(nn1-c1ccc(C)cc1C)CS(=O)C2 (stereo not given)	-0.7% (inactive)
CCn1ccnc1CN(C)C(=O)c1cc(COc2ccc(Cl)cc2OC)on1	1.4% (inactive)
CC1CN(C(=S)Nc2ccccc2F)CC(C)O1 (stereo not given)	1.8% (inactive)
